According to PubChem BioAssay (EPA / NIEHS):
The source made the active and inactive calls. Rule for the calls: active = hit-call score of the fitted dose curve at least 0.9, where 1 is the maximum; inactive = score below 0.9.

system: not listed separately; test: ATG_NRF2_ARE_CIS: Attagene CIS-FACTORIAL HepG2 Assay for human Nuclear Factor Erythroid 2 Related Factor 2 (NFR2) response to Antioxidant Response Elements (ARE) (AID 2282992); conditions: HepG2 Attagene ARE/NRF2 reporter, transcription factor activity; actives raise or lower the signal;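 for AC50: reporter mRNA level measured by RT-PCR and capillary electrophoresis fluorescence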
Procedure, shortened: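 Fluorescence intensity of reporter-specific cDNA fragments, separated by capillary electrophoresis, reflects mRNA induction in transfected HepG2 cells at 24 h. Activity is fitted bidirectionally, DMSO serving as baseline.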

SMILES | outcome | AC50
CCCc1cc(=O)[nH]c(=S)[nH]1 | inactive | –
Cc1ccc(N(C)C)cc1 | inactive | –
CCOc1ccc2c(c1)C(C)=CC(C)(C)N2 | – | 27.1 µM (active)
CC1=C(/C=C/C(C)=C/C=C/C(C)=C/CO)C(C)(C)CCC1 | – | 44.2 µM (active)
NCCO | inactive | –
COc1cc(/C=C/C(=O)CC(=O)/C=C/c2ccc(O)c(OC)c2)ccc1O | – | 8.71 µM (active)
CNC(=O)[C@H]1O[C@@H](n2cnc3c(NCc4cc(Cl)ccc4OCc4cc(C)no4)ncnc32)[C@H](O)[C@@H]1N | inactive | –
O=c1[nH]cc(F)c(=O)[nH]1 | inactive | –
O=C(O)Cc1ccccc1Nc1c(Cl)cccc1Cl | inactive | –
CCCCc1ccc2c(n1)[C@@H](c1ccc(OC)cc1C[C@H](C)C(=O)O)[C@H](C(=O)O)[C@H]2c1ccc2c(c1)OCO2 | inactive | –
CC(=O)OCCOCCOCCOC(C)=O | inactive | –
Cc1c(C(=O)O)c(O)cc2c1C(=O)c1c(O)c([C@@H]3O[C@H](CO)[C@@H](O)[C@H](O)[C@H]3O)c(O)c(O)c1C2=O | inactive | –
CC(=O)OC/C=C(\C)CCC=C(C)C | inactive | –
CCCCCCCCCCCCCCCC | inactive | –
Cc1ccccc1Cl | inactive | –
C=CCc1ccc(O)c(OC)c1 | – | 27 µM (active)
Cc1cc(NC(=O)C(=O)O)cc(C)c1Oc1ccc(O)c2c1CCC2 | inactive | –
CC(=O)C(C)=CC1C(C)=CCCC1(C)C (centres undefined) | inactive | –
FC(F)(F)C(F)(F)C(F)(F)C(F)(F)C(F)(F)C(F)(F)CCI | inactive | –

system: not listed separately; test: ATG_Oct_MLP_CIS: Attagene CIS-FACTORIAL HepG2 Assay for human Octamer-Binding Transcription Factor (Oct) (AID 2282993); conditions: HepG2 Attagene cis-factorial Oct reporter, mRNA; actives raise or lower the signal
Procedure, shortened: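 HepG2 cells transiently transfected with cis-element-driven reporter transcription units (endogenous TF activity); 24 h compound exposure. Reporter mRNA quantified by RT-PCR, 6-FAM labelling, HpaI digestion and capillary electrophoresis; bidirectional fit versus DMSO baseline.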

SMILES | outcome | AC50
COCCOC[C@H](CC1(C(=O)NC2CCC(C(=O)O)CC2)CCCC1)C(=O)Oc1ccc2c(c1)CCC2 (some centres undefined) | inactive | –
Cc1ccc(Cl)cc1 | inactive | –
CCCc1cc(=O)[nH]c(=S)[nH]1 | inactive | –
CCOc1ccc2c(c1)C(C)=CC(C)(C)N2 | – | 142 µM (active)
CC(=O)OCCOCCOCCOC(C)=O | inactive | –
Cc1c(C(=O)O)c(O)cc2c1C(=O)c1c(O)c([C@@H]3O[C@H](CO)[C@@H](O)[C@H](O)[C@H]3O)c(O)c(O)c1C2=O | inactive | –
CCCCCCCCCCCCCCCC | inactive | –
Cc1ccccc1Cl | inactive | –
C=CCc1ccc(O)c(OC)c1 | inactive | –
Cc1cc(NC(=O)C(=O)O)cc(C)c1Oc1ccc(O)c2c1CCC2 | inactive | –

biological target: Cellular tumor antigen p53 (Homo sapiens) (UniProt P04637); test: ATG_p53_CIS: Attagene CIS-FACTORIAL HepG2 Assay for human p53 Transcription Factor (AID 2282994); conditions: HepG2 p53 cis-element reporter, Attagene mRNA; actives raise or lower the signal
Procedure, shortened: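 Transiently transfected HepG2 (multiple cis reporter transcription units); exposure 24 h; reporter RNA via RT-PCR, 6-FAM extension, 2 h HpaI digest at 37 C, CE detection; DMSO baseline.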

Cellular tumor antigen p53 (Homo sapiens), sequence (P04637 whole entry, looked up): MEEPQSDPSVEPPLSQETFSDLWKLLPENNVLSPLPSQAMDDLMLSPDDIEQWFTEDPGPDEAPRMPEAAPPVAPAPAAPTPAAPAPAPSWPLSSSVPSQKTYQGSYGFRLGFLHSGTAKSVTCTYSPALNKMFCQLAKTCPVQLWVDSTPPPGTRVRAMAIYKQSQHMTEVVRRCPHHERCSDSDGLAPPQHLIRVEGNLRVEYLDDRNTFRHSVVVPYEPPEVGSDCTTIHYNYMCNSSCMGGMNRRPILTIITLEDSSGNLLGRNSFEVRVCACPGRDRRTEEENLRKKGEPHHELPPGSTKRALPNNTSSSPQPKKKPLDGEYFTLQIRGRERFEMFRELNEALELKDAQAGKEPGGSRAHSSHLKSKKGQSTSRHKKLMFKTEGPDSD

SMILES | outcome | AC50
COc1cc(S(=O)(=O)O)c(C)cc1N=Nc1c(O)ccc2cc(S(=O)(=O)O)ccc12 | inactive | –
COCCOC[C@H](CC1(C(=O)NC2CCC(C(=O)O)CC2)CCCC1)C(=O)Oc1ccc2c(c1)CCC2 (some centres undefined) | inactive | –
CN1CCCC1=O | inactive | –
COc1ccc(S(=O)(=O)N2C(=O)[C@@](c3ccccc3OC)(N3C[C@H](O)C[C@H]3C(=O)N(C)C)c3cc(Cl)ccc32)c(OC)c1 | – | 49.7 µM (active)
CCOC(=O)CCC(=O)OCC | inactive | –
COc1ccc2c(c1)c(CC(=O)O)c(C)n2C(=O)c1ccc(Cl)cc1 | inactive | –
NS(=O)(=O)c1cc2c(cc1Cl)NCNS2(=O)=O | inactive | –
CCCCCCCCCCCCCO | inactive | –
COc1cccc2c1C(=O)c1c(O)c3c(c(O)c1C2=O)C[C@@](O)(C(=O)CO)C[C@@H]3O[C@H]1C[C@H](N)[C@H](O)[C@H](C)O1 | – | 2.24 µM (active)
CC=Cc1ccc(O)c(OC)c1 | inactive | –
Cc1ccc(Cl)cc1 | inactive | –
CCCc1cc(=O)[nH]c(=S)[nH]1 | inactive | –
Cc1ccc(N(C)C)cc1 | inactive | –
CCOc1ccc2c(c1)C(C)=CC(C)(C)N2 | inactive | –
CC1=C(/C=C/C(C)=C/C=C/C(C)=C/CO)C(C)(C)CCC1 | inactive | –
NCCO | inactive | –
COc1cc(/C=C/C(=O)CC(=O)/C=C/c2ccc(O)c(OC)c2)ccc1O | – | 50.2 µM (active)
CNC(=O)[C@H]1O[C@@H](n2cnc3c(NCc4cc(Cl)ccc4OCc4cc(C)no4)ncnc32)[C@H](O)[C@@H]1N | inactive | –
O=c1[nH]cc(F)c(=O)[nH]1 | – | 11.5 µM (active)
O=C(O)Cc1ccccc1Nc1c(Cl)cccc1Cl | inactive | –
CCCCc1ccc2c(n1)[C@@H](c1ccc(OC)cc1C[C@H](C)C(=O)O)[C@H](C(=O)O)[C@H]2c1ccc2c(c1)OCO2 | inactive | –
CC(=O)OCCOCCOCCOC(C)=O | inactive | –
Cc1c(C(=O)O)c(O)cc2c1C(=O)c1c(O)c([C@@H]3O[C@H](CO)[C@@H](O)[C@H](O)[C@H]3O)c(O)c(O)c1C2=O | inactive | –
CC(=O)OC/C=C(\C)CCC=C(C)C | inactive | –
CCCCCCCCCCCCCCCC | inactive | –
Cc1ccccc1Cl | inactive | –
C=CCc1ccc(O)c(OC)c1 | inactive | –
Cc1cc(NC(=O)C(=O)O)cc(C)c1Oc1ccc(O)c2c1CCC2 | inactive | –
CC(=O)C(C)=CC1C(C)=CCCC1(C)C (centres undefined) | inactive | –
FC(F)(F)C(F)(F)C(F)(F)C(F)(F)C(F)(F)C(F)(F)CCI | inactive | –

read-out: not listed separately; test: BSK_3C_TissueFactor: BioMAP Diversity Plus: 3C Assay for Tissue Factor Biomarker Activity (AID 2282997); conditions: BioMAP 3C HUVEC, tissue factor biomarker readout; actives raise or lower the signal
Procedure, shortened: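 Tissue factor on primary human umbilical vein endothelium was read by ELISA 24 h after dosing, gain or loss relative to DMSO. Cytotoxicity ran alongside via SRB (0.1%, TCA-fixed, 560 nm).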

SMILES | outcome
COc1ccc(S(=O)(=O)N2C(=O)[C@@](c3ccccc3OC)(N3C[C@H](O)C[C@H]3C(=O)N(C)C)c3cc(Cl)ccc32)c(OC)c1 | inactive
CCOC(=O)CCC(=O)OCC | inactive
COc1ccc2c(c1)c(CC(=O)O)c(C)n2C(=O)c1ccc(Cl)cc1 | inactive
CC=Cc1ccc(O)c(OC)c1 | inactive
Cc1ccc(Cl)cc1 | inactive
CCCc1cc(=O)[nH]c(=S)[nH]1 | inactive
NCCO | inactive
Cc1c(C(=O)O)c(O)cc2c1C(=O)c1c(O)c([C@@H]3O[C@H](CO)[C@@H](O)[C@H](O)[C@H]3O)c(O)c(O)c1C2=O | inactive
CC(=O)OC/C=C(\C)CCC=C(C)C | inactive
CCCCCCCCCCCCCCCC | inactive
Cc1ccccc1Cl | inactive
C=CCc1ccc(O)c(OC)c1 | inactive
Cc1cc(NC(=O)C(=O)O)cc(C)c1Oc1ccc(O)c2c1CCC2 | inactive
CC(=O)C(C)=CC1C(C)=CCCC1(C)C (centres undefined) | inactive
FC(F)(F)C(F)(F)C(F)(F)C(F)(F)C(F)(F)C(F)(F)CCI | inactive
